Experimental data from PubChem BioAssay (Tox21).
Values joined by “and” are separate entries in the source; they are usually repeats but may differ in a detail not shown here. Identical values can stand only once. Results filed as inconclusive are left out. A structure can be active in one record and inactive in another. Active and inactive are the calls of the source. Unless noted, calls come from the whole dose curve; as a rule, active = well fitted curve in the direction sought with a large enough effect in the repeat runs; inconclusive = weak or mixed curves; inactive = no such curve, though single readings can be large; an effect the other way counts as inactive or inconclusive.

What was measured:
[1] = qHTS assay to identify small molecule agonists of the peroxisome proliferator-activated receptor delta (PPARd) signaling pathway - cell viability counter screen (AID 743211); note: nearly all actives have a fitted effect of over 55% in size; note: potency is the fitted concentration of half-maximal effect
Outline: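 Following 5 h plating at 37 C and 5% CO2, PPARd UAS-bla HEK293H cells took up test compounds for 17 h. Viability was quantified by luminescence 30 min after CellTiter-Glo addition at room temperature.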

[2] = qHTS assay to identify small molecule antagonists of the peroxisome proliferator-activated receptor delta (PPARd) signaling pathway - cell viability counter screen (AID 743213); note: nearly all actives have a fitted effect of over 50% in size; note: potency is the fitted concentration of half-maximal effect
Outline: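 PPARd-bla HEK293H cells were treated with compounds plus agonist L165041 (300 nM final) for 17 h at 37 C. Viability was then read in the same wells by CellTiter-Glo luminescence after 30 min at room temperature.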

[3] = qHTS assay to identify small molecule agonists of the farnesoid-X-receptor (FXR) signaling pathway - cell viability counter screen (AID 743218); note: nearly all actives have a fitted effect of over 45% in size; note: potency is the fitted concentration of half-maximal effect
Outline: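 Quantitative HTS counter screen measuring ATP-based viability via CellTiter-Glo luminescence in HEK 293T cells carrying a UAS-driven beta-lactamase reporter, after 16 h compound exposure at 37 C.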

[4] = qHTS assay to identify small molecule antagonists of the farnesoid-X-receptor (FXR) signaling pathway - cell viability counter screen (AID 743221; active = well fitted cell-killing curve with a large enough effect in the repeat runs, not every such curve was filed as active; note: nearly all actives have a fitted effect of over 50% in size)
Outline: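 Compound effects on cell number were measured as CellTiter-Glo luminescence in HEK 293T cells expressing FXR-UAS-bla, after 16 h at 37 C with 50 uM CDCA (final).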

[5] = biological target: Vitamin D3 receptor (Homo sapiens) (UniProt P11473); assay: qHTS assay to identify small molecule agonists of the vitamin D receptor (VDR) signaling pathway (AID 743222; calls by dose curve)
Sequence of Vitamin D3 receptor (Homo sapiens) (P11473 whole entry, looked up): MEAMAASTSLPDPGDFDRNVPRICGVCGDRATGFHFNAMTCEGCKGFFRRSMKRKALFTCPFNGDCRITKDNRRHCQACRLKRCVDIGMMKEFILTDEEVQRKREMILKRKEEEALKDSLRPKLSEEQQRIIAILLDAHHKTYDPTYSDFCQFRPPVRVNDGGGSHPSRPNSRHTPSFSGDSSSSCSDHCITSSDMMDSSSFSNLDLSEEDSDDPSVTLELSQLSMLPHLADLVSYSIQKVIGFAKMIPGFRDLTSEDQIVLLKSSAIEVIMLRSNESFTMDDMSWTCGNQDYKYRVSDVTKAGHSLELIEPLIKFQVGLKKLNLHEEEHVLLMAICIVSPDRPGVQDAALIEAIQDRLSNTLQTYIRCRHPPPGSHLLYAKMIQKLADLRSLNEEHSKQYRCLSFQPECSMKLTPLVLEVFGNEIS
Outline: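 Tox21 cell reporter format: VDR-bla line, 16 h compound exposure in 5% CO2 at 37C, then fluorescence intensity after 2 h with LiveBLAzer B/G FRET substrate.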

[6] = biological target: Vitamin D3 receptor (Homo sapiens) (UniProt P11473); assay: qHTS assay to identify small molecule antagonists of the vitamin D receptor (VDR) signaling pathway (AID 743223; active = well fitted inhibition curve with a large enough effect in the signal ratio in the repeat runs, not every such curve was filed as active; the % refers to the signal ratio; note: potency is the fitted concentration of half-maximal effect)
Outline: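 Beta-lactamase activity in VDR-bla cells is measured by FRET substrate fluorescence (2 h, room temperature) after cells spend 16 h at 37C with test compound and 3 nM final 1alpha,25-dihydroxyvitamin D3.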

[7] = qHTS assay to identify small molecule agonists of the vitamin D receptor (VDR) signaling pathway - cell viability counter screen (AID 743224); note: nearly all actives have a fitted effect of over 50% in size; note: potency is the fitted concentration of half-maximal effect
Outline: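 CellTiter-Glo viability readout on VDR-bla cells, measured after 16 h of compound treatment at 37C in the same wells.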

[8] = qHTS assay to identify small molecule agonists of the NFkB signaling pathway - cell viability counter screen (AID 1159515; calls by dose curve; note: nearly all actives have a fitted effect of over 55% in size; note: potency is the fitted concentration of half-maximal effect)
Outline: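 Tox21 library compounds were tested for cytotoxicity against NFkB-bla ME-180 cells during a 5 hr exposure at 37 C. CellTiter-Glo luminescence served as the viability read-out.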

[9] = qHTS assay to identify small molecule agonists of the endoplasmic reticulum stress response signaling pathway (AID 1159516; active = well fitted activation curve with a large enough effect in the signal ratio in the repeat runs, not every such curve was filed as active; the % refers to the signal ratio)
Outline: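 Fluorescence at 460 and 530 nm (405 nm excitation) reports beta-lactamase from an ER stress response element in HeLa cells treated 5 hr at 37 C.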

[10] = qHTS assay to identify small molecule agonists of the endoplasmic reticulum stress response signaling pathway - cell viability counter screen (AID 1159517; calls by dose curve; note: nearly all actives have a fitted effect of over 50% in size; note: potency is the fitted concentration of half-maximal effect)
Outline: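 Steps: seed 1,500 ESRE-bla HeLa cells per well; incubate overnight at 37 C, 5% CO2; add compounds in DMSO for 5 hr; run FRET substrate 2 hr RT; add CellTiter-Glo, wait 30 min, read luminescence.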

[11] = qHTS assay to identify small molecule antagonists of the retinoid-related orphan receptor gamma (ROR-gamma) signaling pathway - cell viability counter screen (AID 1159520); note: nearly all actives have a fitted effect of over 50% in size; note: potency is the fitted concentration of half-maximal effect
Outline: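 Tet-on ROR gamma CHO cells were given compounds for 2 hr, then doxycycline hyclate at 1 uM final, and incubated 16 hr at 37 C. Viability was measured as ATP content by CellTiter-Glo luminescence.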

[12] = biological target: Nuclear receptor ROR-gamma (Homo sapiens) (UniProt P51449); assay: qHTS assay to identify small molecule antagonists of the retinoid-related orphan receptor gamma (ROR-gamma) signaling pathway (AID 1159521)
Outline: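 Screening format: cell-based luciferase reporter in CHO cells with doxycycline-inducible RORγ. Compound pre-exposure lasts 2 h, doxycycline is 1 uM final, induction runs 16 h at 37 C, and ONE-Glo luminescence is read.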

[13] = qHTS assay to identify small molecule agonists of the AP-1 signaling pathway - cell viability counter screen (AID 1159525; calls by dose curve; note: nearly all actives have a fitted effect of over 55% in size; note: potency is the fitted concentration of half-maximal effect)
Outline: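 Same-well cytotoxicity counter screen of the Tox21 10K library in ME-180 cells. The readout is ATP-dependent luminescence after 5 h compound treatment. Data are normalised to DMSO and tetra n-octyl ammonium bromide controls.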

[14] = qHTS assay to identify small molecule agonists of the AP-1 signaling pathway (AID 1159526; calls by dose curve)
[15] = biological target: Retinoic acid receptor RXR-alpha (Homo sapiens) (UniProt P19793); assay: qHTS assay to identify small molecule agonists of the RXR signaling pathway (AID 1159527; calls by dose curve; note: nearly all actives have a fitted effect of over 35% in size; note: potency is the fitted concentration of half-maximal effect)
Sequence of Retinoic acid receptor RXR-alpha (Homo sapiens) (P19793 whole entry, looked up): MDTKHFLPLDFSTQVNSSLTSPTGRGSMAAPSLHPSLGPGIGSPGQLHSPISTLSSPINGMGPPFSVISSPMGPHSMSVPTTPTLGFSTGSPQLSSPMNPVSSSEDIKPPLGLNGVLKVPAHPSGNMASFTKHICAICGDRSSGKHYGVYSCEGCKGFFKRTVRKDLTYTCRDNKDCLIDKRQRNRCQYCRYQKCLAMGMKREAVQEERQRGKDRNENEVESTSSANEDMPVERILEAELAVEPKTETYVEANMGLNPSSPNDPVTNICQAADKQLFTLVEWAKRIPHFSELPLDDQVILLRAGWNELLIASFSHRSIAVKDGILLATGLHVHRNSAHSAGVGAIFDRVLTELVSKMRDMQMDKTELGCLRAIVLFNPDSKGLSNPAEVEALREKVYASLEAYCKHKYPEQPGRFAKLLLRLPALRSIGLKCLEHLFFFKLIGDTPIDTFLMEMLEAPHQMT
Outline: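 Fluorescence ratio readout (460 vs 530 nm) from GeneBLAzer RXR-alpha HEK 293T cells after 16 hr compound treatment; cells seeded 5 hr beforehand in low-serum, charcoal-stripped medium.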

[16] = biological target: Peroxisome proliferator-activated receptor delta (Homo sapiens) (UniProt Q03181); assay: qHTS assay to identify small molecule agonists of the peroxisome proliferator-activated receptor delta (PPARd) signaling pathway (AID 743212; calls by dose curve)
Sequence of Peroxisome proliferator-activated receptor delta (Homo sapiens) (Q03181 whole entry, looked up): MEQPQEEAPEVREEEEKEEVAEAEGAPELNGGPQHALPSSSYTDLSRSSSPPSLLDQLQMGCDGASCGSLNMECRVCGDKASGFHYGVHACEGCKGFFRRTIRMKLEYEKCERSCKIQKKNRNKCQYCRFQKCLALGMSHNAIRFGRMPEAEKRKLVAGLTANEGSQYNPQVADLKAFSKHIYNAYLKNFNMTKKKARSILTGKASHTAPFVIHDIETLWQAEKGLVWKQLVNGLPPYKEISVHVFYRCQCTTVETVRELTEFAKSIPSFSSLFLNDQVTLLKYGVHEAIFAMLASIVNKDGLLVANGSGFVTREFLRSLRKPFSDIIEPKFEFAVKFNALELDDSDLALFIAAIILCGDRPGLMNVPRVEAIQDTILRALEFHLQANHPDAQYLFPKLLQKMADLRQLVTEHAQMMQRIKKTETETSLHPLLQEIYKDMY
Outline: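 Read-out: beta-lactamase FRET fluorescence after 2 h room-temperature incubation with LiveBLAzer B/G substrate. Cells were HEK293H carrying a UAS-bla reporter for PPARd, treated at 37 C with DMSO-dissolved compounds.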

[17] = qHTS assay to identify small molecule antagonists of the vitamin D receptor (VDR) signaling pathway - cell viability counter screen (AID 743225); note: nearly all actives have a fitted effect of over 50% in size
Outline: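 In this counter screen, VDR-bla HEK 293T cells receive test compound plus 3 nM final calcitriol for 16 h at 37C. Room-temperature steps of 2 h with the beta-lactamase substrate, then 30 min with CellTiter-Glo, precede the luminescence read.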

[18] = biological target: Bile acid receptor (Homo sapiens) (UniProt Q96RI1); assay: qHTS assay to identify small molecule antagonists of the farnesoid-X-receptor (FXR) signaling pathway (AID 743217; active = well fitted inhibition curve with a large enough effect in the signal ratio in the repeat runs, not every such curve was filed as active; the % refers to the signal ratio; note: potency is the fitted concentration of half-maximal effect)
Sequence of Bile acid receptor (Homo sapiens) (Q96RI1 whole entry, looked up): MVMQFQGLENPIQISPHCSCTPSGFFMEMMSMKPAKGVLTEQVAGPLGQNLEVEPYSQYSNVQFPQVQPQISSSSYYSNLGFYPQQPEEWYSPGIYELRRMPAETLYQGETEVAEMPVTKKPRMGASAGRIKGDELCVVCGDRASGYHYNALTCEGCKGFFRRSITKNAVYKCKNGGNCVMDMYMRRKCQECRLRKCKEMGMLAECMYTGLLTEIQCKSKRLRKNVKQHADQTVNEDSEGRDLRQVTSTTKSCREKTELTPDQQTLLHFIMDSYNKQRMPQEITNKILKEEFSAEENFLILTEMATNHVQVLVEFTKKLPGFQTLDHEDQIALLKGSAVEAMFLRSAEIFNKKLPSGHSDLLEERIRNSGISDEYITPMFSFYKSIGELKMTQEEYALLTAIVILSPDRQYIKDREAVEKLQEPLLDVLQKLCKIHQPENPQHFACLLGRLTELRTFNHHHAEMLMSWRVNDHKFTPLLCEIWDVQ
Outline: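 Test compounds are pin-transferred onto FXR-bla HEK 293T cells, then chenodeoxycholic acid is added at 50 uM final. After 16 h at 37 °C, LiveBLAzer B/G substrate is applied for 2 h at room temperature and fluorescence read.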

[19] = biological target: Bile acid receptor (Homo sapiens) (UniProt Q96RI1); assay: qHTS assay to identify small molecule agonists of the farnesoid-X-receptor (FXR) signaling pathway (AID 743220; active = well fitted activation curve with a large enough effect in the signal ratio in the repeat runs, not every such curve was filed as active; the % refers to the signal ratio)
Outline: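 FXR-UAS-bla HEK 293T cells carrying a UAS-driven beta-lactamase reporter were plated for 5 h at 37C/5% CO2, then exposed to DMSO-dissolved Tox21 10K compounds for 16 h at 37C. A LiveBLAzer B/G FRET substrate was loaded for 2 h at room temperature before fluorescence reading.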

[20] = biological target: Peroxisome proliferator-activated receptor delta (Homo sapiens) (UniProt Q03181); assay: qHTS assay to identify small molecule antagonists of the peroxisome proliferator-activated receptor delta (PPARd) signaling pathway (AID 743215; active = well fitted inhibition curve with a large enough effect in the signal ratio in the repeat runs, not every such curve was filed as active; the % refers to the signal ratio;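 note: cells stimulated with agonist L165041 at 300 nM final during compound exposure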; note: potency is the fitted concentration of half-maximal effect)
Outline: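 Here, a reporter line (HEK293H, beta-lactamase under a UAS) measures PPARd signaling. Compounds are tested against agonist L165041 at 300 nM final concentration over 17 h at 37 C, with fluorescence read after substrate.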

Measured: Potency

C[N+](C)(C)C
not listed: [16] | [17] | [18] | [19] | [20]
inactive: all other assays above

CCOP(=O)(OCC)OCC
active: [15] 5.49 µM
not listed: [18] | [19] | [20]
inactive: all other assays above

COc1ccc(CO)cc1
not listed: [16] | [20]
inactive: all other assays above

O=S(=O)(O)C(F)(F)C(F)(F)C(F)(F)C(F)(F)C(F)(F)C(F)(F)C(F)(F)C(F)(F)F
active: [2] 26.2 µM and 43.6 µM | [3] 52.3 µM and 49 µM and 33.6 µM
not listed: [4] | [7] | [16] | [17] | [18] | [19] | [20]
inactive: all other assays above

ClC(Cl)=C(Cl)C(Cl)=C(Cl)Cl
not listed: [4] | [5] | [6] | [16] | [18] | [19]
inactive: all other assays above

C=CC(Cl)CCl (centres undefined)
not listed: [16] | [17] | [20]
inactive: all other assays above

O=P(OCCCl)(OCCCl)OCCCl
not listed: [10] | [16]
inactive: all other assays above

ClC(Cl)(Cl)c1ccccc1
not listed: [10] | [17]
inactive: all other assays above

CCCCOC(=O)COC(=O)c1ccccc1C(=O)OCCCC
not listed: [5] | [6] | [12] | [16] | [17] | [18] | [19]
inactive: all other assays above

NC(=O)CN1CCCC1=O
not listed: [4] | [12] | [16] | [18] | [19] | [20]
inactive: all other assays above

ClCC(Cl)CCl
not listed: [12] | [18] | [19]
inactive: all other assays above

ClC(Cl)(Cl)Br
not listed: [4] | [12] | [16]
inactive: all other assays above

CCC(=O)Nc1ccc(Cl)c(Cl)c1
not listed: [12] | [16] | [17] | [18] | [19] | [20]
inactive: all other assays above

O=C(O)c1nn(Cc2ccc(Cl)cc2Cl)c2ccccc12
not listed: [6] | [12] | [15] | [16] | [18] | [19]
inactive: all other assays above

Oc1ccc(Cl)cc1Cl
not listed: [4] | [12] | [16] | [17]
inactive: all other assays above

Clc1cccc(Cl)c1
not listed: [12] | [15] | [18] | [19]
inactive: all other assays above

CC(C)(c1ccc(OCC2CO2)cc1)c1ccc(OCC2CO2)cc1 (centres undefined)
active: [1] 34.7 µM
not listed: [5] | [6] | [12] | [15] | [16] | [17] | [18] | [19]
inactive: all other assays above

C[N+](C)(C)CC(=O)[O-]
not listed: [4] | [5] | [6] | [12] | [16] | [17] | [18] | [19]
inactive: all other assays above

NN=C(N)N
inactive: [1] | [2] | [3] | [7] | [8] | [9] | [10] | [11] | [13] | [14] | [15]

CCNCC
not listed: [4] | [6] | [12] | [16] | [18] | [19]
inactive: all other assays above

CCOP(=S)(OCC)SCSC(C)(C)C
not listed: [4] | [12] | [16] | [17] | [18] | [19]
inactive: all other assays above

CCCCC(C#N)(Cn1cncn1)c1ccc(Cl)cc1 (centres undefined)
not listed: [5] | [6] | [12] | [15] | [18] | [19]
inactive: all other assays above

CN(C)c1ccccc1
not listed: [4] | [12] | [16] | [20]
inactive: all other assays above

C[N+](C)(C)CC(=O)O
not listed: [3] | [5] | [6] | [10] | [17] | [18] | [19]
inactive: all other assays above

O=[N+]([O-])/N=C1\NCCN1Cc1ccc(Cl)nc1
not listed: [4] | [12] | [16] | [20]
inactive: all other assays above

O=NN1CCOCC1
not listed: [12] | [16] | [18] | [19]
inactive: all other assays above

C[C@]12CCC(=O)C=C1CC[C@@H]1[C@@H]2CC[C@@]2(C)[C@H]1CC[C@]2(C)O
not listed: [5] | [6] | [12] | [15] | [16] | [18] | [19] | [20]
inactive: all other assays above

CC[n+]1c(-c2ccccc2)c2cc(N)ccc2c2ccc(N)cc21
active: [1] 24.4 µM | [20] 24.4 µM and 23.7 µM | [18] 7.73 µM and 5.31 µM | [3] 614 nM | [6] 12 µM | [7] 21.8 µM
not listed: [12] | [15] | [16] | [19]
inactive: all other assays above

Oc1ccc(Cl)cc1Cc1ccccc1
60.5 µM (active) and inactive: [3]
44.2 µM (active) and inactive: [2]
inactive: [20] | [4] | [7] | [9]
61.1 µM (active) and inactive: [11]
49 µM (active) and inactive: [10]
active: [1] 54.9 µM | [8] 54.9 µM and 49.6 µM | [13] 54.9 µM and 44.2 µM

COP(=O)(NC(C)=O)SC (centres undefined)
not listed: [10] | [18] | [19]
inactive: all other assays above

CC(C)=CC1C(C(=O)OCN2C(=O)C3=C(CCCC3)C2=O)C1(C)C (centres undefined)
not listed: [12] | [14] | [15] | [16] | [17] | [18] | [19] | [20]
inactive: all other assays above

N#Cc1cccnc1
not listed: [12] | [16] | [17]
inactive: all other assays above
